The supplement of paper PMC9262897, “Low-cost anti-mycobacterial drug discovery using engineered E. coli” (Nature Communications, 2022)
Structures can show the parent of a compound that is named as a salt. ± gives the standard deviation of the averaged measurements.

Experiments:
Test in all cases: growth (OD600 after 10 h); higher = more growth (less inhibition)
[1] = tested on: E. coli TESEC Alr+ wild-type control; conditions: compound 0.1 mM; raw OD600 reference: median of DMSO wells 0.241, cell-free background 0.041
Protocol: (§1)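 TESEC Mtb Alr E. coli, or the Alr+ wild-type control, in 384-well plates with Prestwick library compounds at 0.1 mM and 1% DMSO, across arabinose induction levels of 1E3 to 1E7 nM. Growth is read as OD600 after 10 h at 37 °C in triplicate biological replicates.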

E. coli TESEC Mtb Alr [2] = conditions: compound 0.1 mM
Protocol: as §1

E. coli TESEC Mtb Asd = conditions: compound 0.1 mM
Protocol: (§2)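 TESEC E. coli strains in which the native enzyme is deleted and replaced by arabinose-inducible Mtb Asd, DapB, CysH or TrpD, each grown in its selective medium. Strains were screened against the Prestwick library at 0.1 mM and 1% DMSO in 384-well format at low and high arabinose induction. Growth is read as OD600 after 10 h in triplicate.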

E. coli TESEC Mtb Alr [3] = conditions: compound 0.1 mM; remark: listed apart in the source
Protocol: (§3)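 TESEC Mtb Alr E. coli (ΔaraC ΔtolC ΔentC Δalr ΔdadX, arabinose-inducible Mtb Alr) or the Alr+ wild-type control strain, grown in defined M9-fructose medium without D-alanine in 96-well plates with Prestwick library compounds at 0.1 mM and 1% DMSO. Low Alr induction is 0.1 µM arabinose and high induction is 10 mM arabinose.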

E. coli TESEC Mtb DapB = conditions: compound 0.1 mM
Protocol: as §2

[4] = tested on: E. coli TESEC Alr+ wild-type control; conditions: compound 0.1 mM; raw OD600 reference: median of DMSO wells 0.49, cell-free background 0.052
Protocol: as §3

[5] = arabinose 1000 nM, raw OD600 reference: median of DMSO wells 0.294, cell-free background 0.041
[6] = arabinose 10000 nM, raw OD600 reference: median of DMSO wells 0.264, cell-free background 0.041
[7] = arabinose 100000 nM, raw OD600 reference: median of DMSO wells 0.201, cell-free background 0.041
[8] = arabinose 1000000 nM, raw OD600 reference: median of DMSO wells 0.193, cell-free background 0.041
[9] = arabinose 10000000 nM, raw OD600 reference: median of DMSO wells 0.146, cell-free background 0.041
[10] = arabinose induction (level): High, raw OD600 reference: median of DMSO wells 0.331, cell-free background 0.041
[11] = arabinose induction (level): Low, raw OD600 reference: median of DMSO wells 0.417, cell-free background 0.041
[12] = arabinose 100 nM, raw OD600 reference: median of DMSO wells 0.413, cell-free background 0.052
[13] = arabinose 10000000 nM, raw OD600 reference: median of DMSO wells […], cell-free background 0.052
[14] = arabinose induction (level): High, raw OD600 reference: median of DMSO wells […], cell-free background 0.041
[15] = arabinose induction (level): Low, raw OD600 reference: median of DMSO wells 0.227, cell-free background 0.041

Row | Structure (SMILES) | growth [1] | growth (E. coli TESEC Mtb Alr [2]; [5]) | growth (E. coli TESEC Mtb Alr [2]; [6]) | growth (E. coli TESEC Mtb Alr [2]; [7]) | growth (E. coli TESEC Mtb Alr [2]; [8]) | growth (E. coli TESEC Mtb Alr [2]; [9]) | growth (E. coli TESEC Mtb Asd; [10]) | growth (E. coli TESEC Mtb Asd; [11]) | growth (E. coli TESEC Mtb Alr [3]; [12]) | growth (E. coli TESEC Mtb Alr [3]; [13]) | growth (E. coli TESEC Mtb DapB; [14]) | growth (E. coli TESEC Mtb DapB; [15]) | growth [4]
1 | CCCC[N+]1(C)[C@@H]2CC(OC(=O)[C@H](CO)c3ccccc3)C[C@H]1[C@@H]1O[C@@H]12 (stereo partly specified) [Butylscopolammonium (n-) bromide] | 0.225 ± 0.0045 | 0.296 ± 0.012 | 0.2707 ± 0.0023 | 0.189 ± 0.01 | 0.185 ± 0.0011 | 0.132 ± 0.0029 | 0.372 ± 0.073 | 0.412 ± 0.034 | 0.405 ± 0.0075 | 0.338 ± 0.021 | – | – | –
2 | CN1[C@@H]2CC[C@H]1C[C@@H](OC1c3ccccc3CCc3ccccc31)C2 [Deptropine citrate] | 0.046 ± 0.0008 | – | – | – | – | – | 0.0939 ± 0.05 | 0.0858 ± 0.012 | 0.392 ± 0.0043 | 0.0701 ± 0.03 | 0.0744 ± 0.011 | 0.069 ± 0.01 | –
3 | CN(C)C(=O)Oc1cc(OC(=O)N(C)C)cc(C(O)CNC(C)(C)C)c1 (stereo unspecified) [Bambuterol hydrochloride] | 0.22 ± 0.0079 | – | – | – | – | – | 0.328 ± 0.026 | 0.39 ± 0.047 | 0.405 ± 0.011 | 0.342 ± 0.015 | – | – | –
4 | C#C[C@]1(O)CC[C@H]2[C@@H]3CCC4=CC(=O)CC[C@]4(C)[C@H]3CC[C@@]21C [Ethisterone] | 0.237 ± 0.0043 | 0.28 ± 0.01 | 0.2589 ± 0.0022 | 0.21 ± 0.015 | 0.172 ± 0.0021 | 0.1381 ± 0.001 | 0.344 ± 0.057 | 0.41 ± 0.063 | 0.408 ± 0.0092 | 0.39 ± 0.055 | – | – | –
5 | COc1cc2c(c(OC)c1OC)-c1ccc(OC)c(=O)cc1[C@@H](NC(C)=O)CC2 [Colchicine] | 0.226 ± 0.0076 | – | – | – | – | – | 0.276 ± 0.063 | 0.355 ± 0.1 | 0.423 ± 0.038 | 0.322 ± 0.0069 | – | – | –
6 | CNC(=O)Oc1ccc2c(c1)[C@]1(C)CCN(C)[C@@H]1N2C [Eserine hemisulfate salt] | 0.229 ± 0.0049 | 0.289 ± 0.0076 | 0.251 ± 0.003 | 0.203 ± 0.025 | 0.184 ± 0.0065 | 0.139 ± 0.008 | 0.328 ± 0.037 | 0.408 ± 0.048 | 0.409 ± 0.017 | 0.366 ± 0.01 | – | – | –
7 | c1ccc2nc(N3CCNCC3)ccc2c1 [Quipazine dimaleate salt] | 0.232 ± 0.008 | – | – | – | – | – | 0.223 ± 0.013 | 0.257 ± 0.015 | 0.402 ± 0.0069 | 0.371 ± 0.02 | – | – | –
8 | CC(=O)NC1CCSC1=O (racemic) [N-Acetyl-DL-homocysteine Thiolactone] | 0.253 ± 0.013 | – | – | – | – | – | 0.29 ± 0.041 | 0.451 ± 0.01 | 0.402 ± 0.0097 | 0.35 ± 0.02 | 0.226 ± 0.0088 | 0.242 ± 0.019 | –
9 | CN1[C@@H]2CC[C@H]1C[C@@H](OC(=O)[C@H](CO)c1ccccc1)C2 [Hyoscyamine (L)] | 0.243 ± 0.0078 | – | – | – | – | – | 0.317 ± 0.073 | 0.377 ± 0.074 | 0.415 ± 0.02 | 0.34 ± 0.02 | 0.191 ± 0.014 | 0.29 ± 0.023 | –
10 | C1CCc2nnnn2CC1 [Pentylenetetrazole] | 0.255 ± 0.011 | – | – | – | – | – | 0.402 ± 0.0048 | 0.431 ± 0.017 | 0.408 ± 0.011 | 0.367 ± 0.022 | 0.227 ± 0.037 | 0.274 ± 0.11 | –
11 | NCC(CC(=O)O)c1ccc(Cl)cc1 (racemic) [Baclofen (R,S)] | 0.248 ± 0.011 | 0.299 ± 0.0066 | 0.2703 ± 0.0017 | 0.22 ± 0.029 | 0.189 ± 0.0083 | 0.15 ± 0.007 | 0.392 ± 0.032 | 0.422 ± 0.029 | 0.408 ± 0.0092 | 0.361 ± 0.026 | – | – | –
12 | c1ccc2c(c1)Nc1ccccc1S2 [Phenothiazine] | 0.157 ± 0.0061 | – | – | – | – | – | 0.377 ± 0.076 | 0.177 ± 0.014 | 0.415 ± 0.0099 | 0.344 ± 0.021 | – | – | 0.457 ± 0.0082
13 | O=C(NCNC(=O)NC1C(=O)NC(=O)N1CO)NC1C(=O)NC(=O)N1CO (stereo unspecified) [Imidurea] | 0.231 ± 0.0035 | – | – | – | – | – | 0.336 ± 0.057 | 0.358 ± 0.074 | 0.44 ± 0.021 | 0.345 ± 0.012 | – | – | –
14 | C[C@]12CC[C@@H](O)C[C@@H]1CC[C@@H]1[C@@H]2CC[C@]2(C)C(=O)CC[C@@H]12 [Androsterone] | 0.117 ± 0.0044 | 0.123 ± 0.002 | 0.212 ± 0.012 | 0.118 ± 0.0038 | 0.0932 ± 0.0027 | 0.0878 ± 0.0015 | 0.148 ± 0.026 | 0.324 ± 0.044 | 0.3429 ± 0.0014 | 0.0883 ± 0.011 | – | – | –
15 | COc1ccc(Cc2nccc3cc(OC)c(OC)cc23)cc1OC [Papaverine hydrochloride] | 0.153 ± 0.0032 | 0.199 ± 0.0045 | 0.215 ± 0.0047 | 0.141 ± 0.0019 | 0.087 ± 0.0015 | 0.133 ± 0.0021 | 0.133 ± 0.013 | 0.262 ± 0.035 | 0.397 ± 0.0098 | 0.22 ± 0.0059 | – | – | –
16 | C=CC[C@]1(O)CC[C@H]2[C@@H]3CCC4=CC(=O)CCC4=C3C=C[C@@]21C [Altrenogest] | 0.132 ± 0.0045 | – | – | – | – | – | 0.148 ± 0.027 | 0.126 ± 0.021 | 0.376 ± 0.0056 | 0.134 ± 0.011 | 0.148 ± 0.002 | 0.162 ± 0.006 | –
17 | Cc1cc(C(C#N)c2ccc(Cl)cc2)c(Cl)cc1NC(=O)c1cc(I)cc(I)c1O (stereo unspecified) [Closantel] | 0.067 ± 0.0041 | 0.0633 ± 0.008 | 0.0425 ± 0.0013 | 0.0471 ± 0.0022 | 0.0411 ± 0.00058 | 0.0539 ± 0.00083 | 0.0773 ± 0.0025 | 0.0874 ± 0.0013 | 0.137 ± 0.042 | 0.145 ± 0.043 | – | – | –
18 | CCC1(c2ccc(N)cc2)CCC(=O)NC1=O (stereo unspecified) [Glutethimide, para-amino] | 0.24 ± 0.0099 | 0.279 ± 0.016 | 0.251 ± 0.01 | 0.222 ± 0.029 | 0.178 ± 0.0065 | 0.146 ± 0.0091 | 0.393 ± 0.032 | 0.43 ± 0.03 | 0.402 ± 0.014 | 0.383 ± 0.033 | – | – | –
